The results in this text go back to PubChem BioAssay (Tox21).

Records with an inconclusive call do not appear. Active and inactive are the calls of the source. Calls follow the shape of the dose curve; as a rule, active = well fitted activation curve with a large enough effect in the repeat runs; inconclusive = weak or mixed curves, or effect the other way; inactive = no such curve, though single readings can be large or run the other way.
% is scaled to controls: 0 for no effect and ±100 for the full control effect.

The nature of this assay: qHTS assay to identify small molecule agonists of the estrogen related receptor signaling pathway with the pleiotropic PPARgamma coactivator (PGC) from Tox21 10K library (AID 1224842). Also: nearly all actives have a fitted effect of over 15% in size. The conditions noted are these: PGC/ERR reporter cell line, luciferase ONE-Glo, 18 h; series mostly up to 92.4 µM; activation: at the top concentration. From the text:
National Center for Advancing Translational Sciences [NCATS] NIH Chemical Genomics Center [NCGC] U.S. Environmental Protection Agency [EPA] National Institutes of Environmental Health Sciences [NIEHS] National Toxicology Program [NTP] Assay overview: Estrogen related receptors (ERRs), the first orphan nuclear receptors discovered, play an important role in the control of cellular energy metabolism. ERRs are required for high-energy production in response to the environmental challenges. The pleiotropic PPARgamma coactivator (PGC) is a major partner of ERR and a key regulator in energy homeostasis. Together they have been implicated in the etiology of metabolic disorders such as Type 2 diabetes and metabolic syndrome. ERR-alpha was also identified as an adverse marker for breast cancer progression; ERR-alpha-positive tumors have a poor prognosis. To screen and to identify environmental compounds that perturb the PGC/ERR signaling pathways could provide valuable information for potential therapeutic or preventive measures in the treatment of metabolic disease. For identifying PGC/ERR agonists, PGC/ERR cell line (provided by NTP) has been used to screen Tox21 10K library.
Assay Protocol Summary: The PGC/ERR cells were dispensed at 2,000 cells/5 ul/well in 1536-well white plates using a Multidrop dispenser. After the assay plates were incubated at a 37 C/5% CO2 incubator for 6 hours, 23 nL of compounds dissolved in DMSO, positive and negative controls or DMSO only was transferred to the assay plate by a pin tool. The plates were incubated at 37 C for 18 hours. 4 ul/well of One-Glo reagent was added into the assay plates using a Flying Reagent Dispenser. After 30-minute incubation at room temperature, the luminescence intensity in the plates was measured using a ViewLux plate reader.
Background: In qHTS, concentration-response curves come from the screen itself.
Turning to `Cc1nc(C)c(C)nc1C`, the “activation” value was -2.52% (inactive).

`Clc1cc(Cl)c2c(c1)N=C1CCCCCN1C2`: the “activation” value is 4.63% [at 42.5 µM] (inactive).

Regarding `N#C[C@@H]1CC(F)(F)CN1C(=O)CNC1CC2CCC(C1)N2c1ncccn1` (stereo not given in full), the “activation” value was -5.1% (inactive).

As for `CC(=O)Nc1ccn(C2COC(COC(=O)c3ccccc3)O2)c(=O)n1` (stereo not given), the “activation” value is 3.83% [at 42.5 µM] (inactive).

In the case of `C=Cc1ccc(C=C)cc1`, the “activation” value was -1.98% (inactive).

Turning to `CCn1nc(Cc2ccccc2)cc1C1CCN(C[C@H]2C[C@H](N(C)[C@@H](C(=O)O)C(C)C)C[C@@H]2c2cccc(F)c2)CC1`, the “activation” value was -3.77% (inactive).

Take `CCOc1ccc(NC(C)=O)cc1N`: the “activation” value is 3.63% (inactive).

`CCC1=C(C)CN(C(=O)NCCc2ccc(S(=O)(=O)NC(=O)NC3CCC(C)CC3)cc2)C1=O` (stereo not given): the “activation” value was 2.42% [at 42.5 µM] (inactive).

As for `Nc1cccc2c(=O)[nH][nH]c(=O)c12`, the “activation” value is -23% (inactive).

Take `CC(C)C/C=C(\C=O)c1ccccc1`: the “activation” value was -1.98% (inactive).

With `CC(C)(Cc1c[nH]c2ccccc12)NCC(O)COc1ccccc1C#N` (stereo not given), the “activation” value was -9.93% [at 42.5 µM] (inactive).

In the case of `Cc1cc(C)c(C)c(O)c1`, the “activation” value is 0.275% (inactive).

For the molecule `O=C(c1ccco1)N1CCNCC1`, the “activation” value was -0.0135% [at 42.5 µM] (inactive).

On to `CC1=CC(=C(c2ccc(N)cc2)c2ccc(N)cc2)C=CC1=N`, for which the activation was -25.9% [at 8.39 µM] (inactive).

Take `COc1ccc(/C(C)=C/C(=O)O)c(OC)c1`: the “activation” value was 1.65% [at 42.5 µM] (inactive).

For the molecule `CC(=O)c1cccnc1`, the “activation” value was -0.0228% (inactive).

With `OCCOc1cccc(OCCO)c1`, the “activation” value was 4.79% (inactive).

For the molecule `O=C(OCCCCCOC(=O)c1ccccc1)c1ccccc1`, the “activation” value is 0.403% (inactive).

Take `NCCOCCOCCN`: the “activation” value is 2.5% (inactive).

Regarding `C/C(=C(\CCO)SS/C(CCO)=C(\C)N(C=O)Cc1cnc(C)nc1N)N(C=O)Cc1cnc(C)nc1N`, the “activation” value was 0.488% [at 42.5 µM] (inactive).

Turning to `O=c1[nH]nc(-c2ccc([N+](=O)[O-])o2)o1`, the “activation” value was -13.2% (inactive).

As to `N#CCCCC(C#N)CCC#N` (stereo not given), the “activation” value is 4.15% (inactive).

Turning to `CCCCCCCCCCCCN1CCOCC1`, the “activation” value was -1.49% (inactive).

Turning to `CCCCCCCCCCCCCCCCCCCl`, the activation was 1.05% [at 8.39 µM] (inactive).

As for `CC(C)CC(C)(C)C`, the “activation” value is -15.4% (inactive).

Turning to `N#Cc1ccc(CC(=O)c2cccc(C(F)(F)F)c2)cc1`, the “activation” value was -10.9% (inactive).

In the case of `CC(CC(C#N)(c1ccccc1)C(C)C)N(C)C` (stereo not given), the “activation” value was -2.28% [at 42.5 µM] (inactive).

`O=C(N[C@@H](Cc1ccccc1)[C@@H](O)C(=O)N1C[C@@H](O)[C@@H](O)C1)c1cc2cc(Cl)ccc2[nH]1`: the “activation” value was -20.4% (inactive).

On to `O=C(Cl)c1ccc(F)c(Cl)c1`, for which the “activation” value is -3.53% (inactive).

On to `Cc1cc(N)n(-c2ccccc2)n1`, for which the “activation” value was 3.44% (inactive).

Regarding `OCCc1ccncc1`, the “activation” value was -2.09% (inactive).

As for `O=C(O)c1cc(C(=O)O)c(C(=O)O)cc1C(=O)O`, the “activation” value is -1.86% (inactive).

In the case of `CCCCCCOC(=O)c1ccccc1`, the “activation” value is 2.66% (inactive).

As to `CCCCCC1CCC(=O)O1` (stereo not given), the “activation” value is -0.379% (inactive).

For the molecule `CCCN(C1CCN(C(=O)C2CCNCC2)CC1)[C@@H]1CCc2ccc(OC)cc2C1`, the “activation” value is -9.39% (inactive).

Consider `CC(=O)Nc1cccc(N)c1`, for which the “activation” value is 0.283% (inactive).

With `COC=O`, the activation is 3.43% [at 8.39 µM] (inactive).

As to `CC(C)Oc1ccccc1O`, the “activation” value is 1.05% (inactive).

Consider `C=CC(=O)OCCCCCCCCCC`, for which the “activation” value is 2.07% (inactive).

For the molecule `CC(C)C[C@H](NC(=O)[C@H](Cc1ccccc1)NC(=O)c1cnccn1)B(O)O`, the “activation” value is -29.8% [at 42.5 µM] (inactive).
